Measurements taken from PubChem BioAssay AID1159580 (chemical genetic matrix, 2015).
About 2,000 (36%) of roughly 5,500 compounds were called active. About 18% were inconclusive and are not listed. No stated cut-off is given here; in the data, active means normalized growth mostly below about 0.91 (no sharp cut-off); inconclusive means no clear call, values can overlap the other calls; inactive means mostly above about 0.92. The list shows a part of the results.

Assay: chemical genetic growth profiling, strain panel (AID 1159580);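 further: tested at 20 µM; growth read once vehicle control cultures reached saturation at 30 °C; 1 = growth at the plate median or of vehicle wells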
Details: growth OD

Measured: normalized growth

ClC1=C(Cl)C2(Cl)C3C4C=CC(C4)C3C1(Cl)C2(Cl)Cl (configuration not stated)
inactive: S. cerevisiae deletion strains, locus YJR075W, strain HOC1, stronger effect = lower value 1.01 | S. cerevisiae deletion strains, locus YKL009W, strain mrt4, stronger effect = lower value 0.953 | S. cerevisiae deletion strains, locus YKL068W, stronger effect = lower value 0.996 | S. cerevisiae deletion strains, locus YKL085W, strain MDH1 (second series), stronger effect = lower value 0.996 | S. cerevisiae deletion strains, locus YKL085W, strain MDH1, stronger effect = lower value 0.996 | S. cerevisiae deletion strains, locus YKL160W, strain elf1, stronger effect = lower value 0.998 | S. cerevisiae deletion strains, locus YKL190W, strain CNB1, stronger effect = lower value 1 | S. cerevisiae deletion strains, locus YKR001C, strain vps1, stronger effect = lower value 0.998 | S. cerevisiae deletion strains, locus YKR026C, strain gcn3, stronger effect = lower value 0.997 | S. cerevisiae deletion strains, locus YKR091W, strain srl3, stronger effect = lower value 0.996 | S. cerevisiae deletion strains, locus YLL001W, strain dnm1, stronger effect = lower value 0.998 | S. cerevisiae deletion strains, locus YLL026W, stronger effect = lower value 1 | S. cerevisiae deletion strains, locus YLL041C, strain sdh2, stronger effect = lower value 0.994 | S. cerevisiae deletion strains, locus YLR027C, strain aat2, stronger effect = lower value 1.01 | S. cerevisiae deletion strains, locus YLR039C, strain RIC1, stronger effect = lower value 0.942 | S. cerevisiae deletion strains, locus YLR058C, strain SHM2, stronger effect = lower value 0.991 | S. cerevisiae deletion strains, locus YLR102C, strain apc9, stronger effect = lower value 1 | S. cerevisiae deletion strains, locus YLR113W, strain HOG1, stronger effect = lower value 0.892 | S. cerevisiae deletion strains, locus YLR221C, strain rsa3, stronger effect = lower value 0.985 | S. cerevisiae deletion strains, locus YLR258W, strain gsy2, stronger effect = lower value 0.997 | S. cerevisiae deletion strains, locus YLR262C, strain YPT6 (second series), stronger effect = lower value 0.94 | S. cerevisiae deletion strains, locus YLR262C, strain YPT6, stronger effect = lower value 0.859 | S. cerevisiae deletion strains, locus YLR268W, strain sec22, stronger effect = lower value 0.98 | S. cerevisiae deletion strains, locus YLR320W, strain mms22, stronger effect = lower value 0.994 | S. cerevisiae deletion strains, locus YLR330W, strain CHS5, stronger effect = lower value 1 | S. cerevisiae deletion strains, locus YLR342W, strain FKS1 (second series), stronger effect = lower value 0.916 | S. cerevisiae deletion strains, locus YLR342W, strain FKS1, stronger effect = lower value 0.995 | S. cerevisiae deletion strains, locus YLR357W, strain rsc2, stronger effect = lower value 1.02 | S. cerevisiae deletion strains, locus YLR370C, strain arc18, stronger effect = lower value 0.997 | S. cerevisiae deletion strains, locus YLR371W, strain rom2, stronger effect = lower value 0.981 | S. cerevisiae deletion strains, locus YLR384C, strain iki3, stronger effect = lower value 0.988 | S. cerevisiae deletion strains, locus YLR418C, strain cdc73, stronger effect = lower value 0.894 | S. cerevisiae deletion strains, locus YML016C, strain PPZ1, stronger effect = lower value 0.998 | S. cerevisiae deletion strains, locus YML032C, strain rad52, stronger effect = lower value 0.976 | S. cerevisiae deletion strains, locus YML120C, strain ndi1, stronger effect = lower value 1 | S. cerevisiae deletion strains, locus YML124C, strain tub3, stronger effect = lower value 0.984 | S. cerevisiae deletion strains, locus YMR058W, strain fet3, stronger effect = lower value 0.999 | S. cerevisiae deletion strains, locus YMR078C, strain ctf18, stronger effect = lower value 0.979 | S. cerevisiae deletion strains, locus YMR125W, strain sto1, stronger effect = lower value 1 | S. cerevisiae deletion strains, locus YMR129W, stronger effect = lower value 0.998 | S. cerevisiae deletion strains, locus YMR205C, strain PFK2, stronger effect = lower value 0.99 | S. cerevisiae deletion strains, locus YMR223W, strain ubp8, stronger effect = lower value 0.949 | S. cerevisiae deletion strains, locus YMR231W, strain pep5, stronger effect = lower value 0.982 | S. cerevisiae deletion strains, locus YMR263W, strain SAP30, stronger effect = lower value 0.999 | S. cerevisiae deletion strains, locus YMR307W, strain GAS1, stronger effect = lower value 1.07 | S. cerevisiae deletion strains, locus YNL067W, strain RPL9B, stronger effect = lower value 1 | S. cerevisiae deletion strains, locus YNL071W, strain lat1, stronger effect = lower value 1.01 | S. cerevisiae deletion strains, locus YNL128W, strain TEP1, stronger effect = lower value 0.992 | S. cerevisiae deletion strains, locus YNL153C, strain GIM3, stronger effect = lower value 1.01 | S. cerevisiae deletion strains, locus YNL183C, strain NPR1, stronger effect = lower value 0.951 | S. cerevisiae deletion strains, locus YNL209W, strain ssb2, stronger effect = lower value 0.997 | S. cerevisiae deletion strains, locus YNL233W, strain BNI4, stronger effect = lower value 0.986 | S. cerevisiae deletion strains, locus YNL248C, strain rpa49, stronger effect = lower value 1.01 | S. cerevisiae deletion strains, locus YNL250W, strain rad50, stronger effect = lower value 0.99 | S. cerevisiae deletion strains, locus YNL271C, strain bni1, stronger effect = lower value 0.99 | S. cerevisiae deletion strains, locus YNL298W, strain CLA4, stronger effect = lower value 0.981 | S. cerevisiae deletion strains, locus YNL322C, strain KRE1 (second series), stronger effect = lower value 0.97 | S. cerevisiae deletion strains, locus YNL322C, strain KRE1, stronger effect = lower value 1 | S. cerevisiae deletion strains, locus YNR049C, strain mso1, stronger effect = lower value 0.995 | S. cerevisiae deletion strains, locus YNR052C, strain pop2, stronger effect = lower value 0.979 | S. cerevisiae deletion strains, locus YOL006C, strain TOP1, stronger effect = lower value 0.969 | S. cerevisiae deletion strains, locus YOL012C, strain htz1 1.09 | S. cerevisiae deletion strains, locus YOL147C, strain pex11, stronger effect = lower value 0.996 | S. cerevisiae deletion strains, locus YOR001W, strain rrp6, stronger effect = lower value 0.993 | S. cerevisiae deletion strains, locus YOR061W, strain CKA2, stronger effect = lower value 1 | S. cerevisiae deletion strains, locus YOR069W, strain VPS5, stronger effect = lower value 0.996 | S. cerevisiae deletion strains, locus YOR070C, strain gyp1, stronger effect = lower value 0.982 | S. cerevisiae deletion strains, locus YOR080W, strain dia2, stronger effect = lower value 0.989 | S. cerevisiae deletion strains, locus YOR083W, strain WHI5, stronger effect = lower value 0.991 | S. cerevisiae deletion strains, locus YOR106W, strain vam3, stronger effect = lower value 0.97 | S. cerevisiae deletion strains, locus YOR136W, strain idh2, stronger effect = lower value 0.98 | S. cerevisiae deletion strains, locus YOR144C, strain elg1, stronger effect = lower value 0.991 | S. cerevisiae deletion strains, locus YOR184W, strain ser1, stronger effect = lower value 0.911 | S. cerevisiae deletion strains, locus YOR231W, strain MKK1, stronger effect = lower value 1.04 | S. cerevisiae deletion strains, locus YOR265W, strain rbl2, stronger effect = lower value 0.991 | S. cerevisiae deletion strains, locus YOR270C, strain vph1, stronger effect = lower value 0.967 | S. cerevisiae deletion strains, locus YOR290C, strain snf2, stronger effect = lower value 0.991 | S. cerevisiae deletion strains, locus YOR316C, strain cot1, stronger effect = lower value 1 | S. cerevisiae deletion strains, locus YPL051W, strain arl3, stronger effect = lower value 1.01 | S. cerevisiae deletion strains, locus YPL055C, strain LGE1, stronger effect = lower value 0.99 | S. cerevisiae deletion strains, locus YPL078C, strain atp4, stronger effect = lower value 1 | S. cerevisiae deletion strains, locus YPL106C, strain sse1, stronger effect = lower value 1 | S. cerevisiae deletion strains, locus YPL240C, strain hsp82, stronger effect = lower value 1 | S. cerevisiae deletion strains, locus YPL241C, strain CIN2, stronger effect = lower value 1.01 | S. cerevisiae deletion strains, locus YPL256C, strain CLN2, stronger effect = lower value 1.04 | S. cerevisiae deletion strains, locus YPR119W, strain clb2, stronger effect = lower value 0.987 | S. cerevisiae deletion strains, locus YPR141C, strain kar3, stronger effect = lower value 0.982 | S. cerevisiae deletion strains, locus YPR163C, strain tif3, stronger effect = lower value 0.981 | S. cerevisiae deletion strains, locus YPR167C, strain met16, stronger effect = lower value 0.977 | S. cerevisiae deletion strains, strain wtn01, stronger effect = lower value 0.983 | S. cerevisiae strains, strain wild type, stronger effect = lower value 1.01
active: S. cerevisiae deletion strains, locus YNL307C, strain MCK1, stronger effect = lower value 0.48
